Measured values as given in PubChem BioAssay AID504832 (National Center for Advancing Translational Sciences (NCATS), 2011).
Out of some 310,000 compounds screened, about 18,000 (5.8%) were called active. Roughly 22% stayed inconclusive and do not appear here. The call rests on the fitted dose curve; in most records, active means well fitted inhibition curve with a large enough effect; inconclusive means small, poorly fitted or top-dose-only effect, or another doubt; inactive means no such curve, though single readings can be large or run the other way. For the sample, actives were picked, then their nearest neighbours and some compounds at random.

Assay: Primary qHTS for delayed death inhibitors of the malarial parasite plastid, 48 hour incubation
Conditions: P. falciparum luciferase growth in erythrocytes; series mostly up to 28.7 µM; activity change, negative = inhibition: at the top concentration
Source text: The goal of this screen is to discover new antimalarial compounds that act by inhibiting the development of the apicoplast in the malarial parasite Plasmodium falciparum. The biochemical processes that make this organelle essential for erythrocytic stage parasites are not well understood. However, antibiotics such as azithromycin and tetracycline, which target the apicoplast translational machinery, have a potent antimalarial effect.
We have developed a cell-based assay that measures parasite growth based on the expression of an integrated copy of a firefly luciferase reporter. To detect small molecules that cause this "delayed death" phenotype, erythrocytes infected with the luciferase-expressing parasites were incubated with compounds for either one or two generations, corresponding to 48 and 96 hours, respectively. Compounds that inhibit parasite growth in the second generation, but not the first, should be enriched in antimalarials that target the apicoplast. Growth inhibition is detected by a decrease in luciferase activity.
Assay Provider: David Fidock and Eric Ekland, Columbia University
Keywords: NIH Roadmap, MLPCN, MLI, MLSMR, qHTS, NCGC, qHTS, malaria, luciferase, viability
Four microliters of culture medium (RPMI 1640 with 0.5% w/v Albumax (GIBCO), 24 mM sodium bicarbonate and 10 ug/mL gentamycin) were dispensed by a Multi-drop Combi into white solid 1536-well plates (Grenier) and 23 nL compound was added by a pin tool. Four microliters of infected erythrocytes (2% hematocrit, 0.1% parasitemia final concentration) in culture medium were dispensed and the plates incubated for 48 hours at 37 C in 5% CO2. Two microliters of luciferase detection reagent was added and luminescence was detected by a ViewLux (PerkinElmer) reader.
On the % scale 0 is the no-effect control and ±100 the full control effect; potency means the concentration at half of the fitted maximal effect.

Structure (SMILES) | activity change, negative = inhibition | Potency
CCOC(=O)C(Cc1ccccc1)NC(=O)CCC(=O)c1ccc(OC)cc1 (configuration not stated) | -19.8% (inactive) | –
COc1ccccc1NC(=O)C1=C(C)Nc2nnnn2C1c1cccc(Br)c1 (configuration not stated) | 2.75% (inactive) | –
CCc1ccc2[nH]c(=O)c(Cc3ccccc3)c(O)c2c1 | -10.4% (inactive) | –
COc1ccc(Cc2nc3ccc(C(=O)N4CCC(N(C)C)C4)cc3o2)cc1 (configuration not stated) | -3.86% (inactive) | –
COC(=O)C1(C)CC1(c1ccccc1)c1ccccc1 (configuration not stated) | -9.84% [at 0.00184 µM] (inactive) | –
CCOC(=O)c1[nH]ncc1CN1CCCC(C(=O)c2ccc(OC)cc2C)C1 (configuration not stated) | 21.3% (inactive) | –
CN(C)CCN(Cc1ccccc1)S(=O)(=O)c1csc(C(N)=O)c1 | 34.9% (inactive) | –
COc1ccc(C(=O)O)cc1S(=O)(=O)NCc1cccnc1 | 13.9% (inactive) | –
COc1ccc2c(C)cc(SCC(=O)NCC3CCCO3)nc2c1 (configuration not stated) | -1.67% (inactive) | –
N#Cc1c(-c2ccccc2)c(-c2ccccc2)n[nH]c1=O | -11.1% (inactive) | –
COc1cc(/C=N/NC(=O)CNC(=O)c2ccncc2)ccc1OC(C)=O | 28.7% (inactive) | –
O=C(CSc1ccc(-c2ccc(Br)cc2)nn1)NCC1CCCO1 (configuration not stated) | -7.73% (inactive) | –
COc1ccc(C(=O)C2CCCN(Cc3ccc4nonc4c3)C2)c(C)c1 (configuration not stated) | -14.3% (inactive) | –
CCn1c(SCC(=O)NNC(=O)c2ccc(OC)cc2)nnc1C(C)C | 5.7% (inactive) | –
CCOc1ccc(NC(=S)N2CCC(N(C)CC3CCCO3)CC2)cc1 (configuration not stated) | 15% (inactive) | –
COc1ccc(C2/C(=C(/O)c3ccccc3)C(=O)C(=O)N2C)c(OC)c1 (configuration not stated) | 9.99% (inactive) | –
COc1cc(Cl)c(C)cc1NC(=O)CN1CCCCCC1 | 3.43% (inactive) | –
CCOc1ccc(C(=O)COC(=O)c2ccc(-n3cnnn3)cc2)cc1 | -4.08% (inactive) | –
O=C1C2CCCN2C(=O)N1CCCCN1CCN(c2cccc(C(F)(F)F)c2)CC1 (configuration not stated) | -19.8% (inactive) | –
CC(=O)Nc1ccc(C(=O)N(C2=NC(C)CS2)c2ccc(Cl)cc2)cc1 (configuration not stated) | 9.6% (inactive) | –
COc1ccccc1NC(=O)C(C)OC(=O)CC1CCCC1 (configuration not stated) | 6.22% (inactive) | –
COc1ccc(NC(=S)NCC2CCN(c3ccc(OC)cc3)C2)cc1 (configuration not stated) | – | 11.7 µM (active)
CSc1ccccc1C(=O)OCC(=O)N1CCN(C(C)=O)CC1 | -3.5% (inactive) | –
CSCc1nnc(NC(=O)c2ccc(S(=O)(=O)N3CCCCC3C)cc2)o1 (configuration not stated) | -4.96% (inactive) | –
COc1ccccc1CN(C)C(=O)c1cc2ccccc2o1 | -7.77% (inactive) | –
Cn1c(SCC(=O)Nc2cccc(O)c2)nnc1-c1ccc(S(=O)(=O)N2CCOCC2)cc1 | 7.1% (inactive) | –

Structure (SMILES) | activity change, negative = inhibition | Potency
CCC(C(=O)NC1CCCC1)N(C(=O)Cn1nnc(-c2ccc(C)o2)n1)c1ccc(OC)c(OC)c1 (configuration not stated) | – | 10.4 µM (active)
CCC1CCCCN1C(=S)Nc1ccc(S(=O)(=O)Nc2ncccn2)cc1 (configuration not stated) | 2.45% (inactive) | –
Cc1ccc(C(=O)c2ccc(N3CCN(C)CC3)c([N+](=O)[O-])c2)cc1 | 1.89% (inactive) | –
CN1CCN(S(=O)(=O)c2ccc(N3CCN(c4ccccc4O)CC3)c([N+](=O)[O-])c2)CC1 | – | 11.7 µM (active)
CN(C(=O)c1ccccc1)c1nccnc1C#N | -8.71% (inactive) | –
NC(=O)c1oc2ccccc2c1NC(=O)CS(=O)(=O)c1ccccc1 | 37.2% (inactive) | –
Cc1cc(Br)ccc1NC(=O)c1sc2ncn(CC(=O)N3CCN(c4ccccn4)CC3)c(=O)c2c1C | -1.69% (inactive) | –
CCCCn1c(N)c(N(CCOC)C(=O)c2oc3ccc(OC)cc3c2C)c(=O)[nH]c1=O | -10.5% (inactive) | –
O=C(NCCCN1CCCCC1)C1CC(=O)N(CCc2ccccc2)C1 (configuration not stated) | 28% (inactive) | –
COc1ccc(C(=O)COC(=O)CNC(=O)c2cccs2)cc1Br | 12.2% (inactive) | –
COc1cccc(/C=C/C(=O)OCC(=O)N2CCN(c3ccccc3)CC2)c1 | -22.5% (inactive) | –
CC1=NN(/C(=N\c2nnc(C)s2)Nc2ccccc2)[C@H](c2ccc(C)cc2)S1 | – | 8.28 µM (active)
CN(CC(=O)Nc1cccc(F)c1)C(=O)C1CSC2(C)CCC(=O)N12 (configuration not stated) | -0.11% (inactive) | –
Cc1ccc(NS(=O)(=O)c2ccc(N/N=C/c3ccccc3OCC(=O)O)c([N+](=O)[O-])c2)c(C)c1 | – | 11.7 µM (active)
CC(C)Oc1ccc(S(=O)(=O)N2CCOCC2)cc1NC(=O)C1CCCC1 | -22.1% (inactive) | –
COCCn1c(SCC(=O)Nc2cc(Cl)ccc2OC)nc2c(c1=O)SC(C)C2 (configuration not stated) | – | 8.28 µM (active)
CC(=O)Oc1ccc(-c2nc3c(C)cccc3c(=O)o2)cc1 | -7.88% (inactive) | –
COc1cc(/C=N\NC(=O)CNC(=O)c2cccc([N+](=O)[O-])c2)ccc1O | 17.5% (inactive) | –
O=C(Nn1cc(C(=O)N2CCN(c3ccccc3F)CC2)c2ccccc2c1=O)c1cnccn1 | – | 10.4 µM (active)
COc1ccc(OC)c(NC(=O)c2sc3nc(C)cc(C)c3c2N)c1 | 2.23% (inactive) | –
COCCNc1nc(N)c([N+](=O)[O-])c(NCCO)n1 | 13.3% (inactive) | –
CC(C)C(=O)NC(NC(=S)NC1CCS(=O)(=O)C1)C(Cl)(Cl)Cl (configuration not stated) | – | 7.38 µM (active)
Cc1ccc(OCC(=O)NCCCNC(=O)c2ccco2)cc1C | -9.91% (inactive) | –
CCN1CCCC1Cn1cnc2c([nH]c3cc(OC)ccc32)c1=O (configuration not stated) | 9.43% (inactive) | –
N/C(=N\OC(=O)N1c2ccccc2Sc2ccccc21)c1ccc(Br)cc1 | – | 8.28 µM (active)
CNC(=O)NC(=O)C(C)N1CCN(C/C=C/c2ccccc2)CC1 (configuration not stated) | -4.98% (inactive) | –
